Source: PubChem (National Center for Advancing Translational Sciences (NCATS))
The list is not random: actives were taken first. Their share in the collection is about 1.7%.
Apoferritin bind: candidate novel general anesthetic via apoferritin binding | apoferritin/1-aminoanthracene competitive binding, fluorescence | Potency, µM (highest dose often 77.5 µM), for inactives: at the highest dose activity change, negative = displacement, usual class: inhibitors | 0.074% of 350,000 active | P02791 | AID 485281; note: % is set by controls: 0 for no effect and ±100 for the full control effect; nearly all actives have a fitted effect of over 20% in size
Target sequence (P02791 2-175 limits assumed): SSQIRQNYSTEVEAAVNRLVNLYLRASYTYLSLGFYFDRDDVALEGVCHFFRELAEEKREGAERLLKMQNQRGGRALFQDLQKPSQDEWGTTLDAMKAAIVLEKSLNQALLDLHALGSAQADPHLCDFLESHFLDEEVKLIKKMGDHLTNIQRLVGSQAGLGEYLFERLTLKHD
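In PBS, apoferritin at 10 uM is loaded with 1-AMA from a 50% saturated solution. After 10 min of compound exposure at ambient temperature, reduced 535 nm fluorescence indicates probe displacement.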
12-LOX inh: inhibitors of human 12S-lipoxygenase ALOX12. P18054. purified 12hLO, xylenol orange hydroperoxide absorbance. Potency, µM (series often up to 108 µM), for the others: top-dose activity change, negative = inhibition, usual class: inhibitors. 1.1% of 580,000 active. AID 1671190; note: % is set by controls: 0 for no effect and ±100 for the full control effect
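Purified human 12hLO at 150 nM in 25 mM Hepes, 0.01% Triton X-100, pH 7.0, preincubated 15 min at room temperature with compound. Reaction started with 40 uM arachidonic acid, 30 min at room temperature. Hydroperoxide measured by Fe-xylenol orange, 573/405 nm absorbance ratio.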
GRP78 ERSR act: inducers of ER stress response in human glioma cells; U87-MG GRP78 promoter luciferase reporter, 16 h; AID 602332; 0.02% of 420,000 active; Potency, µM, for the others: at the top dose activation, actives largely listed as activators; note: series mostly up to about 76 µM; % of control where 0% means no effect; nearly all actives have a fitted effect of over 35% in size
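Stably transfected U87-MG glioma cells carrying a GRP78-based luciferase sensor; 16 h compound incubation. Luminescence end-point read 10 min after Bright-Glo addition at room temperature.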
TrxR1 substrate: rat thioredoxin reductase 1 substrate activity. O89049. purified TrxR1 substrate turnover, NADPH consumption readout. Potency, µM (highest dose often 114 µM), without a hit: at the top dose activity change, negative = substrate turnover. 0.01% of 390,000 active. AID 588456; note: % is set by controls: 0 for no effect and ±100 for the full control effect; nearly all actives have a fitted effect of over 50% in size
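Rat TrxR1, dispensed at 90 nM, was prereduced with 400 uM NADPH (final) for 5 min at ~22 deg C, then incubated with compound 15 min before 400 uM selenite. A first-read NADPH fluorescence drop versus no-compound background flagged substrates.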
IDH1 R132H inh: inhibitors of human mutant IDH1 R132H | O75874 | IDH1-R132H enzyme, NADPH consumption, diaphorase/resazurin fluorescence | Potency, µM (highest dose often 76.6 µM), inactives show at the highest dose activity change, negative = inhibition, most hits filed as inhibitors | 0.093% of 390,000 active | AID 602179; note: % is set by controls: 0 for no effect and ±100 for the full control effect; nearly all actives have a fitted effect of over 65% in size
Target sequence (O75874 whole entry R132H, stated change not applied): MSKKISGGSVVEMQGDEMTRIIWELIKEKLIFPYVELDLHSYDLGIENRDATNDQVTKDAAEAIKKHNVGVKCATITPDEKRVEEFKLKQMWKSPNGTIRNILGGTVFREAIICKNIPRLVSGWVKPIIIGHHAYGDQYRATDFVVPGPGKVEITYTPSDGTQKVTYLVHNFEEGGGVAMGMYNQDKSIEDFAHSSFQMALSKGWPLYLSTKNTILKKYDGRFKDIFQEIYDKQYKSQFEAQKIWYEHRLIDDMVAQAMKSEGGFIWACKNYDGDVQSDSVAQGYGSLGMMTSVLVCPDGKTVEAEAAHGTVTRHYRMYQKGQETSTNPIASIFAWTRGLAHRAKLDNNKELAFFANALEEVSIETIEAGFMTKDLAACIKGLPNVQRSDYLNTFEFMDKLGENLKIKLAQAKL
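IDH1-R132H (0.5 ug/mL) preincubated 30 min with compound, then NADPH (0.016 mM) and alpha-KG (2 mM) added; 80 min at RT, pH 7.5. Remaining NADPH coupled via diaphorase/resazurin to fluorescence (540/590 nm); concentration-response curves normalized to no-enzyme control.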
rTrxR1 inhibitor: rat TrxR1 inhibition; 1% of 390,000 active; recombinant rTrxR1, NADPH fluorescence consumption, selenite substrate; AID 588453; O89049; Potency, µM (top dose mostly 114 µM), for inactives: top-dose activity change, negative = inhibition, usual class: inhibitors; note: % is set by controls: 0 for no effect and ±100 for the full control effect; nearly all actives have a fitted effect of over 65% in size
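Rat TrxR1 (90 nM in the dispensed reagent) was pre-reduced with 400 uM NADPH for 5 min at room temperature, then incubated with compound for 15 min. After 400 uM selenite was added, NADPH fluorescence (Ex 340/Em 450 nm) was followed for 8 min.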
An asterisk follows results filed as active; u = inconclusive; x = no result shown; [ ] = another dose, or the depositor's remark. Calls come from the whole dose curve; as a rule, active = well fitted curve in the direction sought with a large enough effect; inconclusive = small, poorly fitted or top-dose-only effect, or another doubt; inactive = no such curve, though single readings can be large; an effect the other way counts as inactive or inconclusive. Potency is the fitted concentration of half-maximal effect.

SMILES	Apoferritin bind	12-LOX inh	GRP78 ERSR act	TrxR1 substrate	IDH1 R132H inh	rTrxR1 inhibitor
C/C=C1\COC(C(=O)NCCCN2CCCC2=O)(C(F)(F)F)C=C1C=C(C)C (centres undefined)	-4%	1%	-3%	-5%	1%[38.3 µM]	3.2µM*
O=C1CCN(C(=O)c2cccnc2)CCCC(C(=O)NCc2ccccc2)CCN1 (centres undefined)	x	5%	x	x	x	x
COc1ccc(-c2cc(N3CCC(NC(=O)CCc4ccccc4)CC3)n[nH]2)cc1	x	-2%	x	x	x	x
O=C1C=C(Nc2ccccc2O)c2ccccc2C1=O	u	-19%	-15%	u	18%	-6%
CCCCOc1ccc(NC(=O)c2ccccc2)c2cccnc12	x	13%	x	x	x	x
O=C(Cc1ccccc1)N1CCC[C@H]1c1nc(-c2ccccc2)no1	x	26%	x	x	x	x
COc1ccc(CC(=O)n2[nH]c(=O)ccc2=O)cc1OC	-6%	11%	2%	11%[57.1 µM]	-6%	3.5µM*
COC(=O)c1ccc2nc(C[C@@H]3C[C@@H](C(C)C)[C@H](CNS(=O)(=O)c4ccccc4)C=C3C)[nH]c2c1	x	52%	x	x	x	x
Cc1ccc(CCNC(=O)C2CCC(=O)N(Cc3ccccc3F)C2)o1 (centres undefined)	-6%	196%	4%	6%	1%	56µM*
COc1ccccc1NCC(=O)c1ccc(C)c(C)c1	u	16µM*	-5%	5%	-18%	21%
Cc1ccc(S(=O)(=O)c2cc(O)ccc2O)cc1C	-9%	-17%	-1%	-1%	18%	u
Cc1ccc(Nc2n[nH]c(=S)s2)cc1F	x	40µM*	-1%	0%[11.4 µM]	5%	-26%[11.4 µM]
Cc1[nH]n(-c2ccccc2)c(=O)c1Sc1ccc(Cl)cc1	-8%	u	-1%	-3%	3%	15%
Cc1ccc(-c2cc(C(=O)N3CCN(C(=O)C4CC4)CC3)c3ccccc3n2)o1	x	22µM*	x	x	x	x
COc1ccc(N=Cc2ccccc2O)cc1	x	u	-3%	-2%	-7%	8%
O=C(C=Cc1cccnc1)c1ccccc1	x	0%	-6%	-7%	1%	28µM*
Cc1cccc(CN2CCCCC23Cc2ccccc2CNC3=O)n1 (centres undefined)	x	55%	x	x	x	x
Cc1cc(C)c(NC(=O)CN2C(=O)CCSc3ccc(S(=O)(=O)N4CCCC4)cc32)c(C)c1	-6%	u	0%	-4%[57.1 µM]	-11%	20%[57.1 µM]
N#C/C(=C\c1ccc(O)c(O)c1)C(=O)Nc1ccccc1	x	50µM*	u	u	-10%	u
CCN(CC)CCN(C(=O)c1ccc2c(c1)OCCO2)c1nc2cc(C)cc(C)c2s1	-12%	u	-3%	-14%	3%	-9%
CC(C)Oc1ccc(CN2CC(C(=O)NCc3ccncc3)C3(CCOCC3)C2)cc1 (centres undefined)	x	122%	x	x	x	x
c1ccc(CN2CCN(c3nc(NCc4ccco4)c4ccccc4n3)CC2)cc1	5%	40µM*	-5%	4%	0%	-18%
CCCCCCCCCCC(=O)Nc1cccc(C)c1C	x	2%	x	x	x	x
COc1cccc(-c2nc(-c3nc4ccccc4s3)cs2)c1OC	x	5µM*	x	x	x	x
Cc1ccc(-n2sc3cc(F)ccc3c2=O)c(C)c1	x	0.4µM*	0%	x	-4%	x
SMILES	Apoferritin bind	12-LOX inh	GRP78 ERSR act	TrxR1 substrate	IDH1 R132H inh	rTrxR1 inhibitor
COc1cc(OC)cc(C(=O)N2CCC3(CC2)NC(=O)N(c2cccc(Cl)c2)N3)c1	x	1.3µM*	x	x	x	x
FC(F)C(F)(F)C(F)(F)C(F)(F)c1cc(-c2ccccc2)n[nH]1	14µM*	u	1%	-13%	8%	-2%
Cc1ccc(N2C(=O)CC3(CC4C=CC3C4)C2=O)cc1 (centres undefined)	7.9µM*	1%	1%	-6%	3%	0%
Cc1ccc(S(=O)(=O)N2[C@@H](c3ccc(C(C)(C)C)cc3)C(C(=O)O)=CC[C@H]2c2cccc(Cl)c2)cc1	x	-83%	u	6%	2%[38.3 µM]	28%
Cc1cc([N+](=O)[O-])cc2c1-c1ncccc1C2=Nc1ccccc1	2%	-4%	-2%	-9%	6%	-3%
CCOc1cccc2cc(S(=O)(=O)c3cc(F)cc(F)c3)c(=O)oc12	x	-5%	x	x	x	x
CCOc1ccc(C2C(C(=O)c3ccc(C)o3)=C(O)C(=O)N2c2cc(C)on2)cc1OC (centres undefined)	8%	25µM*	1%	1%	9%	18%
Cc1ccc(NC(=O)N2CCSc3ncccc32)cc1Cl	x	-8%	x	x	x	x
Cc1cccc(NC(=S)N2CCCCCC2)c1C	u	0%	-2%	1%	-6%	20%
COc1ccc(/C=N\Nc2ccc([N+](=O)[O-])cc2[N+](=O)[O-])c(C(=O)O)c1OC	-10%	u	-3%	-19%	13%	50µM*
CCN1CCN(C(c2ccc(Cl)cc2)c2c(O)cc(C)n(CCOC)c2=O)CC1 (centres undefined)	-8%	2%	-2%	11%[57.1 µM]	-1%	u
O=C(Nc1ccc2nc3n(c(=O)c2c1)CCCCC3)c1cc([N+](=O)[O-])ccc1F	u	-7%	-7%	-4%	5%	-9%
O=C1ON=C(c2ccc(Cl)cc2)/C1=C/c1ccc(O)cc1	u	32µM*	-12%	2%[57.1 µM]	-4%	3.2µM*
Cc1ccc(S(=O)(=O)N2CCN(C3CCN(CCc4ccccc4)C3=O)CC2)cc1 (centres undefined)	x	22%	x	x	x	x
N=C1/C(=C/c2coc3ccccc3c2=O)C(=O)N=C2SC(c3ccco3)=NN12	-11%	x	-2%	-13%	-12%	50µM*
O=C(CCc1ccsc1)N(Cc1ccco1)C1CC1	x	16µM*	x	x	x	x
O=C(OCc1cc(=O)oc2cc(O)ccc12)c1n[nH]c2ccccc12	x	25µM*	x	x	x	x
CCN=c1scc(C)n1/N=C/c1ccc(O)c(O)c1O	u	u	-1%	-15%	11%	-34%
O=C(c1cccs1)N1CCC2(CC1)CN(C1CCC1)CC2CO (centres undefined)	x	51%	x	x	x	x
Oc1ccc(Br)cc1/C=N/n1c(COc2ccccc2)n[nH]c1=S	-11%	8.9µM*	0%	-2%	-6%	1%
COCc1nnc2n1CCC(NC(=O)c1cnn(C)c1)CC2 (centres undefined)	x	56%	x	x	x	x
CC(=O)O[C@@H]1C(=O)[C@@]2(C)[C@H](O)C[C@H]3OC[C@]3(OC(C)=O)[C@@H]2[C@H](OC(=O)c2ccccc2)[C@@]2(O)C[C@H](OC(=O)[C@@H](O)[C@@H](NC(=O)c3ccccc3)c3ccccc3)C(C)=C1C2(C)C (stereo in doubt)	-21%[29.3 µM]	x	-6%	x	x	x
CCOC(=O)c1c(-c2ccc(C)o2)csc1NC(=O)CSc1nnnn1-c1ccccc1	u	u	-3%	10%	-2%	2.8µM*
Cc1ccc2cc(C3CC(c4ccco4)=NN3S(=O)(=O)c3ccccc3)c(Cl)nc2c1 (centres undefined)	-5%	u	-1%	-5%	-5%	u
